Experimental data published in PubChem BioAssay AID720542 (National Center for Advancing Translational Sciences (NCATS), 2013).
Hit rate of the full screen: of about 360,000 compounds, about 740 (0.21%) were called active. Another 2% or so got no clear call; they are omitted. Calls follow the shape of the dose curve; as a rule, active = well fitted inhibition curve with a large enough effect; inconclusive = small, poorly fitted or top-dose-only effect; inactive = no such curve, though single readings can be large or run the other way. The sample as a whole holds a higher share of actives than the screen did.

test system: Plasmodium falciparum AMA1 (3D7) - RON2 peptide interaction; experiment: qHTS for Inhibitors of AMA1-RON; Towards Development of Antimalarial Drug Lead: Primary Screen; details: AlphaScreen AMA1-biotinylated RON2 peptide binding; series mostly up to 58.2 µM; activity change, negative = inhibition: at the top concentration; also: nearly all actives have a fitted effect of over 45% in size;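 as to activity change, negative = inhibition: 0% = vehicle wells and -100% = peptide control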
Text: Plasmodium, the causative agent of malaria, is one of the world's deadliest parasitic diseases. Currently there is no vaccine available and there is widespread resistance to common anti-malarial drugs. This warrants novel, alternative approaches for developing improved therapy. During infection, one such essential interaction is between two parasite proteins, the apical membrane antigen1 (AMA1) that is translocated onto the merozoite surface and the rhoptry neck protein 2 (RON2), which is transferred to the red blood cells (RBC) membrane during invasion (Besteiro et.al., 2009). Recently, the Miller lab has shown that the interaction between AMA1 and RON2 is essential for junction formation of the parasite with the host cell (Srinivasan et.al., 2011). The binding of the RON2 peptide to the hydrophobic pocket in AMA triggers the formation of the moving junction which provides a firm anchor for the parasite to pull itself into the RBC using its actin-myosin motor; an irreversible step that commits the parasite for invasion. Only one AMA1 and RON2 genes exists in Plasmodium and there are no alternate pathways. Moreover, the region corresponding to RON2 peptide is conserved in all P. falciparum isolates for which sequences are available. The key residues in the AMA1 hydrophobic pocket that binds RON2 are also conserved and indicate a functional constraint governing this essential step in invasion since a short RON2 peptide (RON2L) corresponding to the binding region on AMA1 is sufficient to compete with the native RON2 protein and inhibits invasion (Tonkin et.al, 2011). Therefore, developing small molecule inhibitors of this interaction offers a promising target opening a new arena for anti-malarial therapeutics drug design.
In collaboration with the Miller lab, a quantitative High Throughput Screen using the AlphScreen technology was developed using a recombinant his-tagged AMA1 and a biotinylated RON2 peptide. This fluorescent screen was assayed against the NIH Molecular Libraries Small Molecule Repository (MLSMR). Inhibition of this protein-protein interaction is the desired outcome of this assay. However, due the limitations of this AlphaScreen assay, a large number of artifacts were observed. An AlphaScreen counterscreen was run to identify the true inhibitors, triage compound activity, and weed out false positives.
NIH Chemical Genomics Center [NCGC]
NIH Molecular Libraries Probe Centers Network [MLPCN]
Assay Submitter (PI): Louis Miller, National Institute of Allergy and Infectious Disease (NIAID)
Two microliters of his-tagged AMA1 3D7 allele protein (final concentration 25 nM) was dispensed into a 1,536-well assay plate. Small molecules and positive control peptides were pin-transferred (23 nL or 46 nL) via Kalypsys pin-tool equipped with a 1,536-pin array, resulting in final compound and peptide concentration ranges of 91.5 nM - 57.2 µM, and 15.6 nM - 2.00 µM, respectively. Unlabeled RON2 peptide or R1 peptide ([…]) that specifically binds the 3D7 AMA1 was used as a positive control that inhibited the binding of RON2L to AMA1. After 15 minutes incubation, 1 uL of biotinylated RON2 peptide (final concentration 25 nM) or buffer were dispensed and the assay plate was incubated for an additional 30 minutes at room temperature and protected from light. This was followed by an addition of 1 uL mixture of donor and acceptor beads (10 ug/mL final concentrations for each). The plates were incubated for 30 min at room temperature and read using the EnVision(R) plate reader (PerkinElmer). Maximum inhibition response was normalized to the positive control signal while no inhibition response was normalized to the DMSO treated wells.
Potency is read from the fitted curve at half-maximal effect.

Compound	activity change, negative = inhibition	Potency
Cc1ncoc1C(=O)NCCC(c1ccccc1)c1ccccc1	–	inactive
O=C(NC(=O)c1ccc(Cl)c(Cl)c1)OC1CCS(=O)(=O)C1 (stereo unspecified)	0.692% (inactive)	–
CCC(C)C(=O)Nc1ccccc1N1CCN(c2ccc(F)cc2)CC1 (stereo unspecified)	-27.4% (inactive)	–
O=C(COC(=O)CNS(=O)(=O)c1ccccc1)NC12CC3CC(CC(C3)C1)C2	-5.62% (inactive)	–
COc1cc(Cl)c(C)cc1NC(=O)CSc1nnc(-c2ccco2)n1CC(C)C	-19.4% (inactive)	–
COC(=O)c1c(NC(=O)C(=O)N2CCCCC2)sc2c1CC(C)(C)OC2	50.7% (inactive)	–
Cc1c(C)c2c(OCC(=O)N[C@@H](C(=O)O)c3ccccc3)cc3c(c2oc1=O)CCC(C)(C)O3	-12.5% (inactive)	–
Cc1ccc(C2=C/C(=C\c3cccnc3)C(=O)O2)cc1	0.0252% (inactive)	–
Cc1cccc(C)c1NC(=O)CN1C(=O)C(C)Oc2ccccc21 (stereo unspecified)	-12.1% (inactive)	–
CCOC(=O)CC(SP1(=S)OCC2(CCCCO2)C(C2CCCCO2)O1)C(=O)OCC (stereo unspecified)	11.3% (inactive)	–
Cc1noc(C)c1S(=O)(=O)N(C)Cc1ccccc1	3.84% (inactive)	–
C/C=C/C=C/C(=O)OCC(=O)Nc1ccc(Cl)cc1	-15.1% (inactive)	–
CCN(C(=O)COC(=O)c1sccc1C)c1c(N)n(Cc2ccccc2)c(=O)[nH]c1=O	3.44% (inactive)	–
COc1cccc(-c2ccc3c(c2)N(Cc2ccccc2OC)C(=O)C(C)S3)c1 (stereo unspecified)	-17.7% (inactive)	–
c1ccc(CSc2nnc(-c3ccco3)c(-c3ccco3)n2)cc1	–	31.6 µM (active)
CC(c1ccco1)N(C(=O)COc1ccccc1[N+](=O)[O-])c1ccccn1 (stereo unspecified)	3.66% (inactive)	–
O=C(Nc1cccnc1Oc1ncnc2cc(Cl)ccc12)c1ccc(F)cc1	-12.6% (inactive)	–
Cc1ccc(-c2nnn(CC(=O)N(CCO)C(C(=O)NC(C)(C)C)c3ccncc3)n2)cc1 (stereo unspecified)	-5.68% (inactive)	–
CC1(C)O[C@@H]2[C@H](O1)[C@@H](COS(=O)(=O)O)O[C@H]2n1ccc(=O)[nH]c1=O	0.295% (inactive)	–
CCn1cc(/C=C2/SC(=S)NC2=O)c(C)n1	-5.21% (inactive)	–
CCOC(=O)N1CCN(C(=O)COCc2cc(-c3ccc4c(c3)OCO4)on2)CC1	5.8% (inactive)	–
Nc1ccc2nc3c(=O)[nH]c(=S)[nH]c3nc2c1	–	1.41 µM (active)
O=S(=O)(Nc1cc(S(=O)(=O)N2CCOCC2)ccc1N1CCCC1)c1cccs1	21.9% (inactive)	–
N#Cc1cccc(CSc2nnc(CCCO)n2-c2ccccc2)c1	11.9% (inactive)	–
COc1ccccc1/C=N/N1CCN(Cc2ccccc2Cl)CC1	–	15.8 µM (active)
O=C(Nc1ccccc1-c1nnn(CC(=O)N2CCCc3ccccc32)n1)c1cccc(Cl)c1	-16.6% (inactive)	–

Compound	activity change, negative = inhibition	Potency
CC1=C(C(=O)Nc2ccccc2)C(c2cccs2)C(C#N)=C(SCC#N)N1 (stereo unspecified)	59.5% (inactive)	–
Cc1ccc(S(=O)(=O)N2CCCCC2)cc1NC(=O)CCNC(=O)c1ccccc1	2.37% (inactive)	–
CS(=O)(=O)c1ccc(Cl)c(NC(=O)COC(=O)c2ncc(Cl)c(Cl)c2Cl)c1	7.73% (inactive)	–
Cc1ccc(CN2CCN(/N=C/c3ccco3)CC2)c(C)c1	-3.91% (inactive)	–
CC1CCCN(C(=O)Cn2c(=O)oc3ccccc32)C1 (stereo unspecified)	19.1% (inactive)	–
COC(=O)c1ccc2ccccc2c1OC1OC(CO)C(O)C(O)C1NC(C)=O (stereo unspecified)	6.75% (inactive)	–
O=c1ccc2c(-c3ccccc3S(=O)(=O)O)c3ccc(O)c(O)c3oc-2c1O	–	5.01 µM (active)
CCC(=C/c1sc2ccc3ccccc3c2[n+]1C)/C=C1\Sc2ccc3ccccc3c2N1C	–	35.5 µM (active)
COC(=O)c1ccc(NC(=O)CSc2nnc(C3CC3)n2C)cc1	-1.1% (inactive)	–
Cc1occc1-c1nnc(SCC(=O)NC2CCCCC2)o1	-2.44% (inactive)	–
CCCCN1C(=O)CCC(C(=O)O)C1c1ccc(OC)cc1 (stereo unspecified)	-2.98% (inactive)	–
Cc1ccc(-c2nn(C(C)(C)C)c3ncnc(N)c23)cc1	1.93% (inactive)	–
CC(C)(C)OC(=O)N1CCC(C(=O)Nc2cccc(C(=O)NCCc3ccccc3)c2)CC1	8.21% (inactive)	–
Cc1ccc(C(C(=O)NC2CCCCC2)N(C(=O)c2csnn2)C2CC2)o1 (stereo unspecified)	-4.5% (inactive)	–
Cc1ccc(C2CC(c3cccc(Br)c3)n3nc(N)nc3N2)cc1 (stereo unspecified)	-13% (inactive)	–
Cc1cc(C)cc(NC(=O)N2CCC(NC(=O)c3ccc(F)cc3)CC2)c1	24.4% (inactive)	–
COc1ccccc1/C=C/C=N/NC(=O)CN1CCN(Cc2ccccc2)CC1	2.67% (inactive)	–
COc1ccc(C2CC(c3ccc(Cl)cc3Cl)Nc3nc(N)nn32)cc1OC (stereo unspecified)	-7.14% (inactive)	–
COc1cccc(N(CC(=O)NC2CCCC2)C(=O)Cn2nnc(-c3ccc(C)cc3)n2)c1	-14.7% (inactive)	–
O=c1ccc2cc(S(=O)(=O)NCCCc3ccccc3)ccc2[nH]1	1.59% (inactive)	–
COc1ccc(CNC(=O)c2ccc(NS(=O)(=O)c3ccc4[nH]c(=O)[nH]c4c3)cc2)cc1OC	-5.23% (inactive)	–
COCCNC(=O)C1CCCN(Cc2ccccc2Cl)CC1 (stereo unspecified)	-2.5% (inactive)	–
COc1ccc(CCNC(=O)C(=O)NCC2OCCN2S(=O)(=O)c2ccc(OC)c(C)c2)cc1 (stereo unspecified)	9.2% (inactive)	–
CN(Cc1ccccc1F)c1cc2c(c3c1ccn3C)C1CCC2O1 (stereo unspecified)	–	31.6 µM (active)
Cc1coc(C)c1C(=O)CC1(O)C(=O)N(C)c2ccc(Cl)cc21 (stereo unspecified)	-2.7% (inactive)	–
